In the library only some 2.6% were active in any assay of this set; here they are far more common.
AmpC inh det = blocks E. coli AmpC beta-lactamase in presence of detergent; P00811; purified AmpC, nitrocefin hydrolysis with detergent; Potency, µM (highest dose often 28.7 µM), inactives show at the top dose activity change, negative = inhibition; 71,000 tested, 0.09% active; AID 584; active = well fitted curve in the direction sought with a large enough effect; inconclusive = small, poorly fitted or top-dose-only effect; note: % is set by controls: 0 for no effect and ±100 for the full control effect
Target sequence (P00811 whole entry, looked up): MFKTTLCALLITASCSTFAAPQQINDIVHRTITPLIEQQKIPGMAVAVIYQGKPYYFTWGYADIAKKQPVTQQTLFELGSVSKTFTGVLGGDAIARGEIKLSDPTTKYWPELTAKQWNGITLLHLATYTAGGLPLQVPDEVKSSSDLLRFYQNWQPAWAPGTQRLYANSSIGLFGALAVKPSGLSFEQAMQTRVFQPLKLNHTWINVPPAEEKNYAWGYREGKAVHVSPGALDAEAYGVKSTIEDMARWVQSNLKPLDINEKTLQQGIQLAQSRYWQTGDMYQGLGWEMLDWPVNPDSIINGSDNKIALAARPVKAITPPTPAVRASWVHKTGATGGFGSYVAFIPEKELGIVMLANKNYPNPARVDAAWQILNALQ
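E. coli AmpC (5.3 nM) in 20 mM phosphate pH 7.0 with 0.01% Triton X-100, preincubated 15 min RT with compound; nitrocefin (2 uL of 800 uM stock) hydrolysis followed by 480 nm absorbance every 20 s over 4 min.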
Prx2 Sm inh = blocks S. mansoni peroxiredoxin 2 enzymatic activity; S. mansoni Prx2 activity coupled to TGR/GSH (TGR is thioredoxin glutathione reductase), NADPH fluorescence loss, qHTS; Potency, µM; 65,000 tested, 0.07% active
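Prx2 activity was followed as the loss of NADPH fluorescence (ex 365/em 450 nm), read every 30 sec for 8 min after H2O2 start. The enzyme mix (50 nM Prx2, 25 nM TGR, GSH, NADPH; pH 7.4 phosphate buffer) was incubated with compound for 15 min at room temperature first.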
LT uptake inh = blocks cellular internalization of anthrax lethal toxin; Cells, anthrax lethal toxin internalization, FRET ratio (460/530); Potency, µM (doses to about 40 µM), for inactives: at the top dose activity change, negative = inhibition, most hits filed as inhibitors; 70,000 tested, 0.67% active; AID 912; note: % is set by controls: 0 for no effect and ±100 for the full control effect; nearly all actives have a fitted effect of over 50% in size
AmpC nodet inh = inhibitors of E. coli AmpC beta-lactamase without detergent. 71,000 tested, 1.8% active. AID 585. Potency, µM (series often up to 28.7 µM), inactives show at the highest dose activity change, negative = inhibition. AmpC nitrocefin hydrolysis, absorbance 480 nm, no detergent; note: % of control where 0% means no effect
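AmpC in 20 mM phosphate buffer pH 7.0 was preincubated 15 min at room temperature with compounds. Nitrocefin (800 uM stock) was then added and hydrolysis followed at 480 nm every 20 s for 4 min.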
Active calls of the source: *; ? = inconclusive; . = not tested or not shown; ! = a repeat was not active; [ ] = dose if it differs, or a comment. Unless noted, calls come from the whole dose curve. Potency is the fitted concentration of half-maximal effect.

SMILES	AmpC inh det	Prx2 Sm inh	LT uptake inh	AmpC nodet inh
CN(C)C(=O)c1ccc(-c2cncnc2NCCc2cnc[nH]2)cc1	-17.9%	>57	-0.9%	?
CC(C)CN(CCNC(=O)CC1Oc2ccccc2NC1=O)CC(C)C (stereo not given)	13.4%	>57	-2.6%	3.98µM*[single pt active]
O=c1oc2ccccc2c(O)c1/C=N/c1nc(-c2ccc(O)c(O)c2)cs1	-5.8%[5.75 µM]	.	-27.1%[8 µM]	-26.0%[5.75 µM]
CCOC(=O)N1CCN(c2c(NCC3CCCO3)c(=O)c2=O)CC1 (stereo not given)	5.2%	>57	-5.7%	3.98µM*[single pt active]
Cc1c(C(=O)c2ccc3ccccc3c2)c2cccc3c2n1[C@H](CN1CCOCC1)CO3	-5.7%	>25.6	2µM*	115.0%
CC(=O)N1CCC2(CCCN(c3cccc(-c4ccccc4)c3)C2)CC1	-0.7%	>57	?	160.3%
O=C(O)c1cc(C(=O)O)nc(C(=O)O)c1	-2.6%[5.75 µM]	>57	-11.7%[8 µM]	-12.0%[5.75 µM]
C=CCOC(=O)C1=C(C)Nc2nnnn2C1c1cc(OC)ccc1OC (stereo not given)	-4.9%	>57	7.1%	13.7%
Cc1cc(C)cc(N(CC(=O)O)S(=O)(=O)c2cccnc2)c1	13.0%	>57	-2.0%	4.0%
CCCCN(CC)CCNC(=O)c1cc2c(C)nc3ccccc3c2o1	2.5%	>57	12.6µM*	11.5%
CCOC(=O)N1CCC(Nc2c(NCCCN(C)Cc3ccccc3)c(=O)c2=O)CC1	14.7%	>57	6.0%	3.98µM*[single pt active]
O=C(Nc1ccc2c(c1)OCO2)c1ccc(COc2ccc3c(c2)CCC3)o1	-4.4%	>57	6.31µM*	-19.6%
Cc1ccc(C)c(NC(=O)c2nnn(Cc3ccccc3)c2N)c1	23.8%	>57	-8.4%	-11.9%
Nc1c(C(=O)Nc2ccc3c(c2)OCCO3)nnn1CCc1ccccc1	8.1%	>57	?	3.98µM*[single pt active]
Clc1ccccc1-c1cncnc1NCc1cccs1	8.3%	>11.4	-7.0%	2.6%
O=C1C2=C(Nc3ccccc3SC2c2ccco2)c2ccccc21 (stereo not given)	6.7%	.	?	0.398µM*
Cn1c(=O)oc2cc(S(=O)(=O)NC(Cc3ccccc3)C(=O)N3CCCCC3)ccc21 (stereo not given)	11.0%	>57	9.0%	3.98µM*[single pt active]
CCCCOC(=O)C1[C@H]2C(=O)N(CCc3ccccc3)C[C@]23C=C[C@H]1O3 (stereo not given in full)	-1.0%	>57	12.2%	17.1%
C=CCN1CCc2c(cc(O)c(O)c2Br)[C@H](c2ccccc2)C1	-0.9%	>57	9.8%	-4.8%
O=S(=O)(Nc1ccn(-c2ccccc2)n1)c1ccc(Br)cc1	0.3%	.	?	5.01µM*
N#Cc1cccc(-c2nccc(NCc3cccnc3)n2)c1	10µM*	>57	4.8%	5.01µM*
O=C(O)CC(CC(=O)Nc1nncs1)c1ccccc1 (stereo not given)	-5.3%	>57	3.6%	-20.6%
COc1ccc(COC2OC[C@]3(C)[C@H]4C5=C(CN3C(=O)OC(C)(C)C)[C@H](C)C(CO)C(CO)C5CC[C@@H]24)cc1 (stereo not given in full)	1.4%	>57	?	140.4%
CN1CCN(c2ncc3nc(CCc4ccccc4)c(=O)n(CCC#N)c3n2)CC1	-1.1%	>57	?	123.3%
CC1CC(C)CN(S(=O)(=O)c2ccc(NC(=O)C3COc4ccccc4O3)cc2)C1 (stereo not given)	7.1%	>57	?	15.8µM*[single pt active]
SMILES	AmpC inh det	Prx2 Sm inh	LT uptake inh	AmpC nodet inh
COc1ccc(-c2cnc(SCC(=O)Nc3ccc4c(c3)OCO4)n2Cc2ccco2)cc1	-3.2%	>57	?	-11.1%
Cc1ccc(NC(=O)CC2Oc3ccccc3NC2=O)c(C)c1 (stereo not given)	13.0%	>57	0.4%	3.98µM*[single pt active]
CCOC(=O)c1cnc2c(C)c(Cl)ccc2c1N1CCOCC1	13.9%	>57	-0.4%	3.98µM*[single pt active]
COc1cc([C@H]2c3cc4c(cc3[C@@H](O[C@H]3O[C@H]5CO[C@@H](C)O[C@H]5[C@@H](O)[C@@H]3O)[C@@H]3COC(=O)[C@H]23)OCO4)cc(OC)c1O	1.8%[12.8 µM]	>57	-1.5%[3.58 µM]	3.4%[12.8 µM]
CN(C)c1ccnc(-c2cccc(NS(C)(=O)=O)c2)n1	8.7%	>57	1.6%	9.8%
CCOC(=O)C1=C(C)Nc2nnnn2C1c1ccc(OC)c(Br)c1 (stereo not given)	6.5%	>57	-3.4%	3.98µM*[single pt active]
Cc1cc(/C=N/n2cnnc2)c(C)n1-c1cccc(Cl)c1	-3.0%	.	12.4%	52.3%
CN1CCN(C(=O)c2nc3ccc(Cl)cc3[nH]2)CC1	.	.	6.7%	.
CCOC(=O)c1c(NC(=O)c2cccs2)sc2c1CCCC2	10.7%	.	-21.2%	-3.9%
COc1ccccc1S(=O)(=O)Cc1ccc(C(=O)NCCN2CCCCCC2)o1	10.5%	>57	-17.2%	3.98µM*[single pt active]
CCOC(=O)C1CCCN(c2c(N3CCc4ccccc4C3)c(=O)c2=O)C1 (stereo not given)	12.2%	>57	17.9%	3.98µM*[single pt active]
CN(CCC#N)C(=O)Cn1nc(Cc2ccncc2)c2ccccc2c1=O	11.2%	>57	-4.4%	3.98µM*[single pt active]
CC[C@](N)(C(=O)O)C(C)C	-5.5%[5.75 µM]	>57	?	-7.1%[5.75 µM]
CCOC(=O)C1CCCN(c2c(NCCc3ccc(S(N)(=O)=O)cc3)c(=O)c2=O)C1 (stereo not given)	12.8%	>57	0.2%	3.98µM*[single pt active]
CCN1CCN(CCNC(=O)C2CCN(Cc3nc(-c4ccc(Cl)cc4)oc3C)CC2)CC1	12.2%	>57	?	3.98µM*[single pt active]
C[C@@H]1CC2(OC[C@]3(C)O[C@H]23)O[C@H]2C[C@@]3(C)[C@@H]4CC[C@H]5C(C)(C)C(O[C@@H]6OC[C@@H](O)[C@H](O)[C@H]6O)CC[C@@]56C[C@@]46CC[C@]3(C)[C@@H]12 (stereo not given in full)	8.4%	.	13.9%	152.3%
CCCC/C=C/C(NC(=O)c1ccc(C(F)(F)F)cc1)c1ccccc1 (stereo not given)	1.8%	>57	-29.7%	15.8µM*[single pt active]
CC(C)CCOc1cccc(C2c3c(oc4ccccc4c3=O)C(=O)N2CCCN2CCOCC2)c1 (stereo not given)	14.5%	>57	-19.7%	114.9%
Cc1cccc(NC(=O)Nc2ccc(C#N)cc2)n1	2.9%	>57	-6.6%	0.1%
Oc1ccc(Br)cc1/C=N/n1cnc2ccccc21	0.3%	>57	-31.2%	15.8µM*[single pt active]
CCOc1cc(C2CC(=O)N3CN(C4CCCCC4)CSC3=C2C#N)ccc1O (stereo not given)	12.5%	>57	-7.3%	2.51µM*
O=C=NC1CCCCC1	13.6%	.	-2.8%	-3.2%
Cn1c(=O)oc2cc(S(=O)(=O)N3CCC(C(=O)NCc4cccs4)CC3)ccc21	11.5%	>57	-2.4%	3.16µM*[single pt active]
O=C1Nc2ccccc2C2(CCN(CCc3ccc(C(F)(F)F)cc3)CC2)O1	.	.	10µM*	.
COc1cccc(-n2c(Cc3cc(=O)[nH]c(=O)[nH]3)nnc2SCC(=O)N2CCCCC2)c1	11.9%	>57	-1.6%	3.98µM*[single pt active]
SMILES	AmpC inh det	Prx2 Sm inh	LT uptake inh	AmpC nodet inh
CN1CCN(c2ncc3nc(-c4cccc(C#N)c4)c(=O)n(Cc4ccc(F)cc4)c3n2)CC1	1.9%	>57	?	142.9%
Cc1cccc(-c2nc(CS(=O)CC(=O)NC3CCCC3)c(C)o2)c1 (stereo not given)	10.7%	>57	-0.4%	3.98µM*[single pt active]
COc1ccccc1C(=O)Nc1ccc2c(c1)OCCO2	-1.5%	>57	0.8%	-2.2%
Cc1ccc(C2CC(=O)N3CN(c4ccc(Br)cc4)CSC3=C2C#N)o1 (stereo not given)	-5.8%	>57	?	12.6µM*[single pt active]
OC[C@H]1NC[C@H](O)[C@@H](O)[C@H]1O	-1.4%	>57	-11.0%	-2.2%
O=C(NCCc1ccccc1)C1CCCN(S(=O)(=O)c2cnc[nH]2)C1 (stereo not given)	4.1%	>57	-3.3%	3.8%
COCCOC(=O)c1[nH]c2c(c1C)C(=O)CC(c1cc(OC)ccc1OC)C2 (stereo not given)	13.5%	>57	3.3%	23.4%

Source: PubChem BioAssay
